# Screening data: PubChem BioAssay, Broad Institute
# The entries come from a sample that favours hits as a whole.
# p53 PUMA act = re-activators of the mutant p53 pathway; SW480 PUMA-promoter luciferase, p53 mutant reactivation; activation, % at 9.98 µM; 28,000 compounds, 1.5% hits; AID 624151; in the data active = activation above about 52%
# MITF inh = blocks MITF activity; TRPM1 promoter luciferase, luminescence, 24 h; inhibition, % (test concentration not listed); 37,000 compounds, 0.28% hits; AID 2240; in the data active = inhibition above about 85%;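 also: human melanocyte line stably carrying TRPM1 promoter luciferase reporter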
# STK33 kin inh = human STK33 kinase inhibition; Q9BYT3; ADP-Glo luminescence, MBP substrate; inhibition, % at 12.5 µM; 27,000 compounds, 0.44% hits; AID 2322; in the data active = inhibition above about 20%
# Target sequence (Q9BYT3 whole entry, looked up): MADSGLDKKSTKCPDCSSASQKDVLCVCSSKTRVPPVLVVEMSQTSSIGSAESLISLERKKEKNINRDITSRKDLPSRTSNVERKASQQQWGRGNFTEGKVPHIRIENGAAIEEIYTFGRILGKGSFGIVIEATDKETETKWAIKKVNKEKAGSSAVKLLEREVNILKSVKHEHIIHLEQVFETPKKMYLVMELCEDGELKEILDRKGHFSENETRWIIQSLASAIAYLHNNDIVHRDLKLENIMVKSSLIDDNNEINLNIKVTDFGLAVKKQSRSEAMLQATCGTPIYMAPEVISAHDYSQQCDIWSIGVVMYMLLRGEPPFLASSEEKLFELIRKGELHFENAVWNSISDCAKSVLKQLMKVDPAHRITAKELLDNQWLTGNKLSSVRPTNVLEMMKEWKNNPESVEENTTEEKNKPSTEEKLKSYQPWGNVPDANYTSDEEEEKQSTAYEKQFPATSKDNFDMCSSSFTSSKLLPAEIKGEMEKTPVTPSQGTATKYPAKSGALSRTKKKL
# NOMO-1 viab = STK33 inhibitor candidate reducing NOMO-1 cell viability; AID 2330; 37,000 compounds, 7.5% hits; inhibition, % (concentration not given with the values); NOMO-1 AML viability, CellTiter-Glo luminescence, 72 h; in the data active = inhibition above about 80%
# * = called active by the depositor; u = inconclusive; x = not tested or not shown.
SMILES,p53 PUMA act,MITF inh,STK33 kin inh,NOMO-1 viab
COc1cccc(NC(=O)Cn2cnc3ccccc3c2=O)c1,12.7,-16.5,-1.3,-5.1
O=c1cc(-c2ccccc2)nc2scc(-c3ccc(Cl)cc3)n12,x,-4.5,x,-12.8
CN1C(=O)C(O)(CC(=O)c2ccco2)c2cc(Cl)ccc21 (configuration not stated),2.9,23.7,-2.5,133.0*
C=C1C(=O)O[C@@H]2[C@H]1[C@H](O)C[C@]1(C)[C@@H](O)CC=C(C)[C@@H]21,-4.8,7.6,-2.3,114.9*
COc1cc2c(c(O)c1OC)C(=O)CC(c1ccc(O)cc1)O2 (configuration not stated),17.4,-19.2,10.4,20.2
CCN1CSC(=S)N(CC)C1,-13.4,x,x,x
O=C(/C=C/Sc1ccc(Cl)cc1)c1ccccc1,x,-2.3,x,122.6*
c1ccc(OCc2nc3ccccc3n2Cc2ccccn2)cc1,59.0*,-53.9,-0.2,27.5
C[C@@H]1CC(=O)C2=C(C1)C[C@@H](O)[C@@]1(O)C2C(=O)c2cccc(O)c2[C@@H]1O (some centres not stated),-3.2,9.2,-9.1,3.9
C[C@@H]1CN([C@@H](C)CO)C(=O)c2cc(NC(=O)C3CCCCC3)ccc2O[C@@H]1CN(C)Cc1ccc(Oc2ccccc2)cc1,x,4.2,x,115.2*
COc1cc(O)c2c(=O)c(-c3ccc(O)cc3)coc2c1,x,1.3,3.7,3.0
Cc1cc(C)nc(S/C=C/C(=O)c2ccc(Cl)cc2)n1,x,-0.1,x,121.2*
C[C@@H]1CN([C@@H](C)CO)C(=O)c2cc(NS(=O)(=O)c3ccccc3)ccc2O[C@@H]1CN(C)Cc1ccc(Oc2ccccc2)cc1,x,23.2,x,117.7*
C[C@@H]1CN([C@H](C)CO)C(=O)Cc2cc(NC(=O)Nc3ccc(F)cc3)ccc2O[C@H]1CN(C)Cc1ccc2c(c1)OCO2,x,-7.1,2.5,37.1
Cc1ccccc1-c1nc(SCC(=O)Nc2ccc(F)c(Cl)c2)n[nH]1,-6.0,2.6,-2.4,3.2
Cc1n[nH]c(C)c1S(=O)(=O)N1CCC2(CC1)OCCO2,-12.6,x,x,x
Cc1ccc(NC(=O)CN(c2cc(Cl)c(Cl)cc2Cl)S(C)(=O)=O)cc1Cl,-44.8,50.1,-4.1,84.5*
C[C@@H]1CN([C@@H](C)CO)C(=O)c2cc(N(C)C)ccc2O[C@@H]1CN(C)Cc1ccc(C(=O)Nc2ccccc2N)cc1,x,35.8,x,110.4*
C[C@@H]1CN([C@@H](C)CO)C(=O)c2cc(NS(=O)(=O)c3cccs3)ccc2O[C@@H]1CN(C)Cc1ccc(C(=O)Nc2ccccc2N)cc1,x,26.5,x,111.3*
COC(=O)c1ccccc1NC(=O)CSc1nc(-c2ccc(F)cc2)cs1,16.4,-1.2,4.6,14.7
C[C@H](CO)N1C[C@H](C)[C@H](CN(C)Cc2ccc3c(c2)OCO3)Oc2ccc(NC(=O)CCC(F)(F)F)cc2C1=O,x,0.4,x,92.0*
COc1ccc(OCC(=O)Nc2cc(-c3nnc(OC)c4ccccc34)ccc2N2CCCCC2)cc1,-15.7,72.7,3.5,89.1*
O=C(Oc1ccc(C2SCCS2)cc1)C1CCCCC1,x,-27.0,-0.5,17.6
Cc1nc([N+](=O)[O-])c(Sc2nc3ccccc3[nH]2)n1Cc1ccccc1,65.6*,15.7,2.5,101.2*
N#CCCN(Cc1ccco1)C(=S)Nc1ccccc1,-4.2,-19.9,-2.8,-0.7
SMILES,p53 PUMA act,MITF inh,STK33 kin inh,NOMO-1 viab
Cc1ccc(NC(=O)CN(c2cc(Cl)c(Cl)cc2Cl)S(C)(=O)=O)cc1,0.9,3.9,1.8,16.1
C[C@@H]1CN([C@H](C)CO)C(=O)c2cccc(NC(=O)c3ccc(-c4nccs4)cc3)c2O[C@H]1CN(C)Cc1ccc(Cl)c(Cl)c1,x,48.2,x,105.9*
N#Cc1ccc(-c2ccc(OC(=O)CS(=O)c3ccc(C(F)(F)F)cc3[N+](=O)[O-])cc2)cc1 (configuration not stated),22.7,-7.8,1.5,129.3*
O=C(COc1ccc2ccccc2c1Br)Nc1cccnc1,79.9*,-23.5,0.8,52.4
O=C(CC1(O)C(=O)Nc2ccc(I)cc21)c1ccccn1 (configuration not stated),2.2,16.2,-1.2,89.9*
COc1ccc(NC(=O)COc2ccccc2)c([N+](=O)[O-])c1,71.7*,x,-0.3,x
Cc1cc(OCC(=O)NCc2cccnc2)c(C)cc1Br,19.3,-13.2,0.7,40.4
C[C@H]1CN([C@@H](C)CO)C(=O)Cc2cc(NS(=O)(=O)c3ccc(Cl)cc3)ccc2O[C@@H]1CN(C)Cc1ccccc1,x,44.1,-3.6,106.8*
CC(C)CC(C(=O)c1ccccc1)c1ccccc1 (configuration not stated),x,-13.5,x,48.8
O=C(CC1(O)C(=O)N(Cc2ccc(Cl)cc2)c2ccc(Cl)cc21)c1ccco1 (configuration not stated),-4.9,24.5,1.1,113.9*
C=C(C)C(=O)O[C@H]1CC(=C)C2C[C@H](O)[C@](O)(CO)C2[C@H]2OC(=O)C(=C)[C@H]12 (some centres not stated),x,-10.5,1.4,118.5*
C[C@@H]1CN([C@H](C)CO)C(=O)c2cccc(NC(=O)Nc3cccc4ccccc34)c2O[C@@H]1CN(C)Cc1ccc(Cl)c(Cl)c1,x,31.2,x,62.5
COC(=O)c1ccc(OC(=O)CS(=O)c2ccc(C(F)(F)F)cc2[N+](=O)[O-])cc1 (configuration not stated),-15.2,25.9,0.0,108.7*
CC1CC(=O)[C@]2(C)CC[C@]3(C)C(C(=O)C(O)C4[C@@]5(C)CC[C@H](O)C(C)(C(=O)O)C5CC[C@]43C)C2C1C (some centres not stated),-87.3,58.3,0.3,119.2*
C[C@H]1CN([C@@H](C)CO)C(=O)c2cccc(NC(=O)c3ccc(-c4nccs4)cc3)c2O[C@H]1CN(C)Cc1ccc(Cl)c(Cl)c1,x,33.0,x,102.3*
C[C@@H]1CN([C@H](C)CO)C(=O)Cc2cc(NC(=O)Nc3ccc(F)cc3)ccc2O[C@@H]1CN(C)Cc1ccc(C(F)(F)F)cc1,x,7.8,1.4,u
CC(C)(O[C@@H]1O[C@H](CO)[C@@H](O)[C@H](O)[C@H]1O)[C@@H](O)COc1c2ccoc2cc2oc(=O)ccc12,7.9,-0.8,-6.1,11.3
COC(=O)CCC(=O)Nc1ccc(C(N)=O)cc1,0.8,x,-2.2,x
CC(=O)c1ccc(NC(=O)CSc2nc(-c3ccccc3)cc(=O)[nH]2)cc1,11.4,-26.8,1.0,-11.1
Clc1ccc2ncnc(NCc3ccc4c(c3)OCO4)c2c1,-53.0,45.4,1.3,82.5*
CSc1ccccc1NC(=O)CSc1nccn1C,5.5,-6.9,2.9,35.9
COc1ccc(NC(=O)CSc2nc3sc(C)c(C)c3c(=O)n2-c2ccccc2)c([N+](=O)[O-])c1,1.3,18.9,-1.4,50.6
Cc1c(Cl)cccc1NC(=O)CN(c1ccccc1)S(C)(=O)=O,-9.7,-20.1,-2.3,34.3
C[C@@H]1CN([C@H](C)CO)C(=O)Cc2cc(NC(=O)Nc3ccc(C(F)(F)F)cc3)ccc2O[C@@H]1CN(C)Cc1ccc2c(c1)OCO2,x,25.8,1.0,115.0*
C[C@@H]1CN([C@H](C)CO)C(=O)Cc2cc(NC(=O)Nc3ccc(C(F)(F)F)cc3)ccc2O[C@H]1CN(C)Cc1ccc(Cl)c(Cl)c1,x,-1.2,-2.5,31.1
